Results filed as inconclusive are left out. The source made the active and inactive calls. Calls come from the whole dose curve.

The values that follow come from PubChem BioAssay (Tox21).
% is set by controls: 0 for no effect and ±100 for the full control effect; potency is the fitted concentration of half-maximal effect.

The experiment is described as follows: qHTS assay to identify small molecule antagonists of the estrogen receptor alpha (ER-alpha) signaling pathway using the BG1 cell line (AID 743080).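 Note: BG1 cells stimulated with 17beta-estradiol alongside compound; nearly all actives have a fitted effect of over 25% in size.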 As to conditions: BG1Luc4E2 ERE-luciferase antagonist mode, luminescence; series mostly up to 70.3 µM; activity change, negative = inhibition: at the top concentration. The source says:
National Center for Advancing Translational Sciences [NCATS]
NIH Chemical Genomics Center [NCGC]
U.S. Environmental Protection Agency [EPA]
National Institutes of Environmental Health Sciences [NIEHS]
National Toxicology Program [NTP]
U.S. Food and Drug Administration [FDA]
Estrogen receptor (ER), a nuclear hormone receptor, plays an important role in development, metabolic homeostasis and reproduction. Endocrine disrupting chemicals (EDCs) and their interactions with steroid hormone receptors like ER causes disruption of normal endocrine function. Therefore, it is important to understand the effect of environmental chemicals on the ER signaling pathway. To identify ER antagonists, BG1-Luc-4E2 cell line (provided by Dr. Michael Denison from University of California) has been used to screen the Tox21 10K compound library. BG1Luc4E2 cell line endogenously expresses full-length ER-alpha and is stably transfected with a plasmid containing four estrogen responsive elements (ERE) upstream of a luciferase reporter gene.
Tox21 Assay Protocol Summary:
BG1-Luc-4E2 cells were cultured in phenol red free assay medium containing 10% charcoal stripped FBS for 5 days before the assay was performed. The cells were dispensed at 4,000 cells/4 uL of assay medium per well into white wall/solid-bottom 1536-well plates using a Multidrop Combi (ThermoFisher Scientific, Waltham, MA) dispenser. The assay plates were incubated at a 37C and 5% CO2 for 24 h, and then 23 nL of compounds dissolved in DMSO, positive controls or DMSO only was transferred to the assay plate using a Pintool station (Kalypsys, San Diego, CA), followed by addition of 1 uL of 17beta-estradiol in assay medium using a Flying Reagent Dispenser (Aurora Discovery, San Diego, CA). After the plates were incubated at 37 C and 5% CO2 for 21.5 h, 1 uL of CellTiter-Fluor reagent (Promega, Madison, WI) of measuring cytotoxicity was added using Flying Reagent Dispenser (FRD) to each well. The assay plates were incubated at 37 C and 5% CO2 for additional 30 min and the fluorescence intensity was quantified by a ViewLux plate reader (PerkinElmer, Shelton, CT). For measuring luciferase reporter gene activity, 4 uL of ONE-Glo reagent (Promega) was added to each plate using an FRD and luminescence was quantified by a ViewLux plate reader after 30 min incubation at room temperature.
(Quantitative high-throughput screening tests each substance at several concentrations.)
Take `ClCC(Cl)Cl`: the “activity change, negative = inhibition” value was -1.9% [at 95 µM] (inactive).

For the molecule `O=S(=O)(O)C(F)(F)C(F)(F)C(F)(F)C(F)(F)C(F)(F)C(F)(F)F`, the “activity change, negative = inhibition” value was -8.26% (inactive).

With `CCCCN(CCCCO)N=O`, the “activity change, negative = inhibition” value is 2.83% (inactive).

For `O=CNC(N1CCN(C(NC=O)C(Cl)(Cl)Cl)CC1)C(Cl)(Cl)Cl` (stereo not given), the “activity change, negative = inhibition” value was -2.58% (inactive).

On to `O=[N+]([O-])c1ccc2c3c(cccc13)CC2`, for which the “activity change, negative = inhibition” value is 3.96% (inactive).

For `C[C@H]1CCC[C@H](O)CCCCCc2cc(O)cc(O)c2C(=O)O1`, the Potency was 23.7 µM (active).

`CC(=O)C(Cl)Cl`: the “activity change, negative = inhibition” value is 0.0488% [at 95 µM] (inactive).

Consider `Nc1ccccc1Cl`, for which the “activity change, negative = inhibition” value was -0.88% (inactive).

In the case of `CC(CC(C#N)(c1ccccc1)c1ccccc1)N(C)C` (stereo not given), the “activity change, negative = inhibition” value is -12.7% (inactive).

Turning to `O=[N+]([O-])c1ccc(CBr)cc1`, the “activity change, negative = inhibition” value is 9.28% [at 95 µM] (inactive).

In the case of `COC(=O)c1c(C(F)F)nc(C(F)(F)F)c(C2=NCCS2)c1CC(C)C`, the “activity change, negative = inhibition” value was -13% (inactive).

On to `O=C1CN=C(c2ccccc2)c2cc([N+](=O)[O-])ccc2N1`, for which the “activity change, negative = inhibition” value is -6.01% (inactive).

On to `N#CC(CCc1ccc(Cl)cc1)(Cn1cncn1)c1ccccc1` (stereo not given), for which the Potency is 61.1 µM (active).

As for `COC(=O)C1=CCCN(C)C1`, the “activity change, negative = inhibition” value is -5.46% (inactive).

For `CCN(CC)C(=O)[C@@H]1C=C2c3cccc4[nH]cc(c34)C[C@H]2N(C)C1`, the Potency result was “inactive”.

With `ClC(Br)Br`, the “activity change, negative = inhibition” value is 0.454% (inactive).

Consider `BrCCCCCCBr`, for which the “activity change, negative = inhibition” value was -2.61% (inactive).

With `Nc1cnn(-c2ccccc2)c(=O)c1Cl`, the “activity change, negative = inhibition” value was 14.2% (inactive).

Turning to `N#Cc1c(Cl)cccc1Cl`, the “activity change, negative = inhibition” value is 3.51% (inactive).

`CC1=C(C(=O)Nc2ccccc2)S(=O)(=O)CCO1`: the Potency is 76.9 µM (active).

Turning to `NC(=S)C(N)=S`, the “activity change, negative = inhibition” value is 0.857% (inactive).

Regarding `CC1(C)C(=O)NC(=O)NC1=O`, the “activity change, negative = inhibition” value was 3.3% (inactive).

As to `N#CCCC#N`, the “activity change, negative = inhibition” value is 3.87% (inactive).

Take `CCOC(=O)/C=C(C)/C=C/C[C@@H](C)CCCC(C)C`: the Potency entry was “inactive”.

As to `O=P(O)(Oc1ccccc1)Oc1ccccc1`, the “activity change, negative = inhibition” value is -6.09% (inactive).

For `Oc1c(Cl)cccc1Cl`, the “activity change, negative = inhibition” value was 14.4% (inactive).

For the molecule `C#C[C@]1(O)C=C[C@H]2[C@@H]3CCC4=CC(=O)CC[C@@H]4[C@H]3CC[C@@]21CC`, the “activity change, negative = inhibition” value is -7.91% (inactive).

Regarding `C1CCC(C2CCCCC2)CC1`, the “activity change, negative = inhibition” value is -1.37% (inactive).

For `CCCSC(=O)Cl`, the “activity change, negative = inhibition” value is 0% [at 95 µM] (inactive).

`CNNC`: the “activity change, negative = inhibition” value is 5.54% [at 95 µM] (inactive).

On to `c1cc2c(c(N3CCNCC3)c1)OCCO2`, for which the “activity change, negative = inhibition” value is 0.629% (inactive).

For the molecule `CCOC(=O)CP(=O)(OCC)OCC`, the “activity change, negative = inhibition” value is -1.32% (inactive).

For the molecule `O=[N+]([O-])c1cc(Cl)c(Cl)c(Cl)c1`, the “activity change, negative = inhibition” value was 3.46% (inactive).

In the case of `C#CCN1C(=O)COc2cc(F)c(N3C(=O)C4=C(CCCC4)C3=O)cc21`, the “activity change, negative = inhibition” value is -11.5% (inactive).

`CSc1ccc(C(=O)C(C)(C)N2CCOCC2)cc1`: the “activity change, negative = inhibition” value is -13.9% (inactive).

In the case of `CCCCc1c(C)nc(NCC)[nH]c1=O`, the “activity change, negative = inhibition” value is 1.46% (inactive).

As to `O=C1OC(=O)C2C1C1(Cl)C(Cl)=C(Cl)C2(Cl)C1(Cl)Cl` (stereo not given), the “activity change, negative = inhibition” value is 1.8% [at 95 µM] (inactive).

Take `COc1cc(C[C@@H](C)N)c(OC)cc1C`: the “activity change, negative = inhibition” value was -8.24% [at 95 µM] (inactive).

`COc1ccc2c(c1OC)CN1CCc3cc4c(cc3C1C2)OCO4` (stereo not given): the “activity change, negative = inhibition” value was 9.59% [at 32.5 µM] (inactive).

Regarding `Fc1ccc(C2(Cn3cncn3)OC2c2ccccc2Cl)cc1` (stereo not given), the Potency is 68.6 µM (active).
